# Test results as given in the supplement of paper PMC3334620.
# The full ranking holds about 33,000 sequences; the median of “E-score (-0.5 to 0.5)” is about -0.054, and the highest 2% start at about 0.35. This excerpt belongs to a sample that is enriched for the highest values.
# Target: T1, Stb5 (UniProt P38699)
# T1 sequence: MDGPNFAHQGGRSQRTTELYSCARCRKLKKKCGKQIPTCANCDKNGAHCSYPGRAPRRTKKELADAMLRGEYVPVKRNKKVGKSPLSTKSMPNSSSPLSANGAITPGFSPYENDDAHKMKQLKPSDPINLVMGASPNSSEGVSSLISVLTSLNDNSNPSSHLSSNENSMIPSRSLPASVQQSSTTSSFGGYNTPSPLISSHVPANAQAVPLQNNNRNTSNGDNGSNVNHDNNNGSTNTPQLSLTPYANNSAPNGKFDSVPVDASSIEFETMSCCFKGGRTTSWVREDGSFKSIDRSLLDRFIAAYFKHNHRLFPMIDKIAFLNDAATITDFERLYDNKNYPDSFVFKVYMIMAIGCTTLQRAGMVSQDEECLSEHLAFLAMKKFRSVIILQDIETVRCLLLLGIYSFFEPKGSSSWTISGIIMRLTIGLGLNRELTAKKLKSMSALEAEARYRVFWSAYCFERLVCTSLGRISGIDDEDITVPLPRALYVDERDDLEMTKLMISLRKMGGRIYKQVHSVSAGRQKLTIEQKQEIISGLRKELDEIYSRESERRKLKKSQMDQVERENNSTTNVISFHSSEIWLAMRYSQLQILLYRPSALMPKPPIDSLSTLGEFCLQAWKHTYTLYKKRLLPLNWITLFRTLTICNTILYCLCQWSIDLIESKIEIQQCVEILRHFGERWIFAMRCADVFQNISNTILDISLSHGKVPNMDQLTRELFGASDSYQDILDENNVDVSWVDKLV
# Experiment: PBM E-score (8-mer binding enrichment) (E-score (-0.5 to 0.5)); higher = stronger / more preferred TF binding
# Details: protein concentration: 200 nM; construct: GST-full length
# Method in brief: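 Yeast transcription factors, full-length or as DNA-binding domains, were expressed with a GST tag using PURExpress in vitro transcription/translation. At about 100-200 nM they were applied to universal all-10-mer Agilent arrays, double-stranded by primer extension on fresh or once-stripped slides. Fluorescent anti-GST detected bound protein, and masliner normalised the scans. E-scores for ungapped eight-base words, pooled with reverse complements, came from the Universal PBM Analysis Suite.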
row,Sequence,PBM E-score
1,CCGAAGCG,0.225
2,AAAGCCCG,0.457
3,GCGCCTCC,-0.0611
4,ACCGTGGC,0.0612
5,CTGTTCGC,-0.0755
6,TGGTACCA,-0.0919
7,GACCCGAC,0.295
8,GCCCCGCA,0.262
9,CGGAACTA,0.44
10,CCCCGCCA,0.406
11,ACGTCGGC,0.27
12,GACAAAGA,-0.0701
13,GAAGCCAC,0.0166
14,ACCCCCGA,0.371
15,AAGGCCGG,0.407
16,ATAACCCG,0.228
17,TAAATCGA,-0.267
18,GTCCCATA,-0.0984
19,AGTTCCGA,0.374
20,CGGTGCCA,0.414
21,ACTAGCCC,0.15
22,ATAAATCG,0.0618
23,AGGGAATA,0.0674
24,AAAGCCGC,0.365
25,GACCAATA,0.0169
26,ATCGGACA,0.332

row,Sequence,PBM E-score
1,GAGATTGC,-0.0088
2,CGACAGTA,0.0893
3,ACGTGGGA,-0.265
4,AGGGGCTA,-0.0747
5,ATAGTCAC,-0.0899
6,GGACGGTA,0.241
7,ATGTGGTC,-0.168
8,CACCGACG,0.453
9,AGCTATTC,-0.0735
10,AGCGGCTG,0.0872
11,TGGTTTAA,-0.231
12,GCAGTTCA,-0.151
13,CTCTTAAA,-0.0109
14,ACGCCGAT,0.35
15,GCGCCGTA,0.253
16,ATGACCGA,0.31
17,CGGTCGGA,0.313
18,AAACGGAT,0.197
19,ACCTGGAG,-0.133
20,AGACCGGC,0.313
21,GGACGGAC,0.359
22,CGGCGTCC,0.277
23,ATTTAGAG,-0.138
24,AGAAAAGG,-0.103
25,CGCCAGGA,-0.17
26,CGGGTCTC,0.151

row,Sequence,PBM E-score
1,CGGAATTA,0.417
2,CCCGAGCA,-0.166
3,CAGCGGAC,0.332
4,AAGCCCCC,0.00224
5,GACGCCGC,0.406
6,CAAAGCCC,0.285
7,CGCCTCGA,0.0565
8,ATCGGTTG,0.0401
9,ACCGACCG,0.346
10,GCCCTTAA,0.191
11,CAAACGCC,0.243
12,CAGCGTAA,-0.168
13,CTTCGGGA,0.131
14,AACGACGT,-0.0504
15,ATCACCGC,0.447
16,AGGAAGTA,0.0105
17,ACGGGGTG,0.286
18,ACGCCATG,-0.293
19,GGGCTTAA,0.391
20,ACCAGCCC,0.211
21,AAGTAGGT,0.00443
22,AGTCGGGA,0.287
23,CACTGTAG,-0.25
24,TACCGCTA,0.306
25,ATAATCCG,0.103
26,CTCGGGGA,0.0793

row,Sequence,PBM E-score
1,GGAACCCC,0.19
2,CGTACCGA,0.205
3,GGGGGACA,-0.187
4,CCGCGCCG,0.288
5,AGTCGGCG,0.239
6,CGCGGTTA,0.37
7,AGACCCGA,0.287
8,AATACCGG,0.417
9,AGTACCCA,-0.101
10,AGGTCGGC,0.293
11,CCTCTATA,-0.232
12,AAATGAGA,-0.261
13,ACTTGACC,-0.0754
14,AACCCGTC,0.183
15,AAGAACCG,0.262
16,CACCTGTA,-0.208
17,ACCCCGTA,0.301
18,CAGGCGAA,-0.257
19,AGTGAAGA,-0.155
20,AGCTAGGG,-0.0617
21,TACACCGA,0.414
22,ACACGGCC,0.116
23,CACCGCAA,0.368
24,GCCTCCTA,-0.0585
25,AAGCTGAA,-0.152
26,GGTTGTCA,-0.0232

row,Sequence,PBM E-score
1,CACCAACG,0.0702
2,ACAGGATC,-0.312
3,CGGTAACA,0.36
4,TCAGTGAA,-0.111
5,AAGTGCCG,0.409
6,ACACGGTA,0.144
7,CTGGACTA,-0.143
8,AACCGGAG,0.302
9,GACTATAC,0.0897
10,GGACCTAA,0.365
11,AACGGACA,0.298
12,CGCAGAAA,-0.114
13,AAACAGAG,-0.197
14,CGGTCCTC,0.16
15,GACTAGTC,-0.117
16,CATGTCCG,0.273
17,ACCGTCTC,0.0885
18,CGAGCGGA,0.385
19,CGGGTTTA,0.467
20,CTGCCCGC,0.06
21,ATCAAACA,-0.234
22,AGGCGGCA,0.238
23,ATGTCGGA,0.303
24,ATGTTCCG,0.249
25,CGCCGTTC,0.306
26,AGGGGGAC,-0.248

row,Sequence,PBM E-score
1,ACTGGGGG,-0.28
2,CCTGATCA,-0.0914
3,AAGGGCAT,-0.336
4,TCACGCGA,-0.0286
5,CTGCACTA,-0.0814
6,ATATACCG,0.34
7,ATCCTTTC,-0.195
8,CCCCGATC,0.374
9,CACCGAAC,0.366
10,ACGGGGAT,0.415
11,ACGGTGTG,0.288
12,GGGTCTCA,0.00241
13,CCGCTACG,0.355
14,TGTGCTAA,0.0576
15,CCGAGGAG,0.0924
16,ACGGTGCA,0.127
17,AAGTCCCG,0.385
18,AGGGTGTA,-0.236
19,GAGAGTGC,-0.209
20,AGCCCAAA,0.106
21,AACTCCCG,0.248
22,AGGACTTC,-0.196
23,CAACCCCC,0.14
24,TACCCACA,-0.228
25,GGGGAGTA,0.0545
26,ACGGACAT,0.41

row,Sequence,PBM E-score
1,ACGGGGCA,0.159
2,ATTACCGA,0.38
3,AGCCGGCA,0.256
4,AATACCGC,0.454
5,GGCCCGAA,0.149
6,GGCTCCGA,0.0871
7,AGGCGGAC,0.356
8,AAACTTGT,-0.145
9,CGGGCCTC,0.108
10,CGAGCGGC,0.318
11,AACCGGGC,0.239
12,AGCCTTAA,-0.0403
13,TAGTCGGA,0.355
14,AGATTCAA,-0.16
15,CCCCGGTA,0.298
16,AAGGTGAT,0.117
17,AAACCCCG,0.476
18,CTTTAAGA,0.0831
19,GTCCGCCA,0.4
20,TGCCGACA,0.298
21,CAACCCCG,0.371
